Screening data deposited in PubChem BioAssay by National Center for Advancing Translational Sciences (NCATS).
Compounds with a hit are over-represented: about 14% of the library has one in this group of screens.
Sm TGR block: blocks Schistosoma mansoni thioredoxin glutathione reductase. 3% of 360,000 active. Q962Y6. purified TGR, DTNB reduction, TNB absorbance 405 nm. Potency, µM (titrated, usually from 114 µM), actives largely listed as inhibitors. AID 485364; note: nearly all actives have a fitted effect of over 60% in size
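Kinetic colorimetric format: TGR-catalysed, NADPH-driven DTNB reduction monitored via TNB absorbance. Enzyme dispensed at 20 nM; compound exposure 15 min at room temperature before reaction start.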
Pf growth 96h: inhibits malaria parasite growth, 96 h | AID 504834 | 6.9% of 320,000 active | Potency, µM (titrated, usually from 28.7 µM), most hits filed as inhibitors | P. falciparum luciferase reporter growth, 96 h
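Luminescence readout: decreased luciferase signal marks inhibited growth of reporter-expressing P. falciparum in infected red cells (2% hematocrit, 0.05% parasitemia final), exposed to compound two generations (96 h, 37 C, 5% CO2).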
FBPA Giardia inh: blocks Giardia fructose-bisphosphate aldolase activity; purified Giardia FBPA; Potency, µM (doses to about 59.6 µM), usual class: inhibitors; 0.71% of 290,000 active; note: nearly all actives have a fitted effect of over 55% in size
Target sequence (A8B2U2 whole entry, looked up): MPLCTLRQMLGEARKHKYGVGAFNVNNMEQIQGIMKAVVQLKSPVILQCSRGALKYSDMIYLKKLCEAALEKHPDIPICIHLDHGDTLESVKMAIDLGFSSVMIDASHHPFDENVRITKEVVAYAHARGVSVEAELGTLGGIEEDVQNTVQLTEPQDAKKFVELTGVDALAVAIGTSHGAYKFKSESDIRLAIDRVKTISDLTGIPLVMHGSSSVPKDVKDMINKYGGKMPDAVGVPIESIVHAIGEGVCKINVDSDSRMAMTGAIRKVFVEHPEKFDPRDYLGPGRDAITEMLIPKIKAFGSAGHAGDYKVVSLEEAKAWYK
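Giardia FBPA (40 nM reagent) was preincubated 10 min at RT with compound (up to 57.5 uM final), then substrate plus GAPDH/TPI/NAD/arsenate coupling system with diaphorase/resazurin was added; resorufin fluorescence (525/598 nm) was read after 20 min.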
Pf growth 48h: P. falciparum growth inhibition at 48 hours (one generation) | P. falciparum luciferase growth in erythrocytes, 48 h | Potency, µM (doses to about 28.7 µM), most hits filed as inhibitors | 5.9% of 310,000 active
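Luciferase-expressing P. falciparum in infected erythrocytes (2% hematocrit, 0.1% parasitemia final) in RPMI 1640/0.5% Albumax were exposed to compound for 48 hours at 37 C, 5% CO2; growth read as luminescence.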
HCMV inh: human cytomegalovirus inhibition | HFF cells, HCMV-luciferase reporter, 72 h; active compounds read low | activity change, negative = inhibition, % at 57.5 µM | 4.5% of 410,000 active; in the data active = activity change below about -60%; inconclusive = no clear call, values can overlap the other calls; inactive = above about -39%
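Luciferase read-out from HCMV-luciferase-infected HFFs (MOI 1 PFU/cell) 72 h post infection at 37C; compounds added after 16 h cell attachment; activity normalized between buffer-only basal and Salinomycin (10uM) inhibitor controls.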
Large screens that a line does not name were inactive. Unless noted, calls come from the whole dose curve; as a rule, active = well fitted curve in the direction sought with a large enough effect; inconclusive = small, poorly fitted or top-dose-only effect, or another doubt; inactive = no such curve, though single readings can be large; an effect the other way counts as inactive or inconclusive.

CCOC(=O)/C=C/[C@H](CCc1ccccc1)NC(=O)C(F)(F)F	none (no result: Sm TGR block, Pf growth 96h, FBPA Giardia inh, Pf growth 48h)
CN1CCc2c1nc1ccccc1c2N=C1CCCN1Cc1ccccc1	Pf growth 96h inconclusive, Pf growth 48h inconclusive, HCMV inh -61.3
O=C(COC(=O)/C=C/c1ccc(F)cc1)NCc1ccco1	none
O=C(c1cnccn1)N1CCC2(CC1)CCN(C(c1ccccc1)c1ccccc1)CC2	none (no result: Sm TGR block, Pf growth 96h, Pf growth 48h, HCMV inh)
CCOc1ccc(NS(=O)(=O)c2ccc(C(=O)NCC(c3ccco3)N3CCCCC3)cc2)cc1 (centres undefined)	none (no result: Sm TGR block, Pf growth 96h, FBPA Giardia inh, Pf growth 48h)
CCNC(=O)c1ccc(NC(=O)CC2SC(N3CCCC3)=NC2=O)cc1 (centres undefined)	none (no result: FBPA Giardia inh)
COc1ccc(OC)c(NC(=O)Cn2c(CCC(=O)O)ccc2-c2cccs2)c1	Sm TGR block inconclusive, Pf growth 96h inconclusive
COc1ccc(C(C)(C)C)cc1S(=O)(=O)n1ccnc1C	Pf growth 48h inconclusive, HCMV inh -70
COc1cccc(CCNC(=O)CC2C(=O)NCCN2CC(C)(C)C)c1 (centres undefined)	Sm TGR block inconclusive, Pf growth 96h 15µM
Cc1nn(Cc2ccc(Cl)c(Cl)c2)c(C)c1NC(=O)c1cc(-c2ccco2)on1	Sm TGR block 45µM, Pf growth 48h inconclusive, HCMV inh inconclusive
CCc1cccc(CC)c1-n1c(SCC(=O)N2CCc3ccccc3C2)nnc1-c1cccnc1	Pf growth 96h 6.6µM, Pf growth 48h 12µM, HCMV inh inconclusive
O=C(OCC(O)CO)c1ccccc1Nc1ccnc2cc(Cl)ccc12 (centres undefined)	Pf growth 96h inconclusive, Pf growth 48h 8.3µM
COc1ccc(CCNC(=O)c2ccccc2)cc1	Pf growth 96h inconclusive
CS(=O)(=O)N(CC(=O)N1CCN(Cc2ccccc2)CC1)c1cccc([N+](=O)[O-])c1	Pf growth 96h 2.94µM, Pf growth 48h inconclusive
Cn1c(=O)c2c(nc(CN3CCC(Cc4ccccc4)CC3)n2CCN2CCOCC2)n(C)c1=O	none (no result: Pf growth 96h)
Cc1cc(Nc2ccc3ccccc3c2)n2ncnc2n1	Pf growth 48h 0.13µM
Cc1cccc(-c2oc3ccc(-c4ccc5c(c4)OCO5)cc3c2C(=O)OCc2ccc(O)cc2)c1	HCMV inh inconclusive
Cc1ccc(CNCc2ccccc2)s1	none (no result: Pf growth 96h, FBPA Giardia inh, Pf growth 48h)
CCOc1ccc2[nH]c(=O)c(CN(CCO)C(c3nnnn3C3CCCCC3)C(C)C)cc2c1 (centres undefined)	Pf growth 48h 3.3µM
COc1cc2ccccc2cc1C(=O)Nc1cccc(-c2nc3cc(C)c(C)cc3o2)c1C	none (no result: Pf growth 96h, FBPA Giardia inh, Pf growth 48h)
Cc1ccc(NS(=O)(=O)c2ccc3c(c2)NC(=O)CO3)cc1C	Pf growth 96h 9.3µM (no result: FBPA Giardia inh)
COc1ccc(C2=NN(C(=O)CSc3ncccn3)C(c3ccc(OC)cc3)C2)cc1 (centres undefined)	Pf growth 96h inconclusive, Pf growth 48h 10µM
CC1C(=O)N(Cc2cn(CCC3OCCCO3)nn2)CCS(=O)(=O)N1Cc1ccc(-c2ccc(Cl)c(Cl)c2)cc1 (centres undefined)	HCMV inh -92 (no result: Sm TGR block, Pf growth 96h, FBPA Giardia inh, Pf growth 48h)
COc1ccc(B(O)O)cc1	none (no result: Sm TGR block, Pf growth 96h, Pf growth 48h, HCMV inh)
CC(C)(C)NC(=O)CN(C(=O)c1snc(C(=O)NC2CCCCC2)c1N)c1ccccc1F	Pf growth 48h 12µM
Cc1ccc(OCC(=O)Nc2cccc(S(=O)(=O)N3CCCC3)c2)cc1C	none (no result: Sm TGR block, Pf growth 96h, FBPA Giardia inh, Pf growth 48h)
OC(CN1CCN(c2ccc(F)cc2)CC1)c1ccc(Cl)cc1 (centres undefined)	Pf growth 96h 13.1µM (no result: Pf growth 48h)
CC1(C)CC(=O)C2=C(C1)OC1=C(C2)C(=O)CC(C)(C)C1	HCMV inh inconclusive
CCOc1ccc(NC(=O)Cn2c(=O)n(Cc3ccco3)c(=O)c3ccc(C(=O)NC4CCCC4)cc32)cc1	none (no result: Pf growth 96h, FBPA Giardia inh, Pf growth 48h)
CCC(=O)Nc1ccc(N/C(N)=N/c2nc(C)cc(C)n2)cc1	Pf growth 96h inconclusive
O=C(O)c1cccc(NC(=O)c2cccc(S(=O)(=O)N3CCc4ccccc43)c2)c1	none
Nc1ncnc2nc(SCC(=O)N3CCN(c4ccccc4)CC3)[nH]c12	none
O=C1OC(C2=CCCCC2)=NC12CC2	none (no result: Sm TGR block, Pf growth 96h, Pf growth 48h, HCMV inh)
N[C@H](CC(=O)O)C(=O)O	Pf growth 96h inconclusive (no result: Sm TGR block, HCMV inh)
Clc1cccc(Cl)c1Cn1cnc(=NCc2ccco2)c2[nH]cnc21	Pf growth 48h 15µM, HCMV inh -71 (no result: Pf growth 96h)
Oc1ccc2ccccc2c1/C=N/Nc1ccccc1	Sm TGR block 50µM, Pf growth 96h inconclusive, FBPA Giardia inh inconclusive
COc1ccc(C2CCCN2C(=O)Nc2ccc(Cl)cc2)cc1OC (centres undefined)	HCMV inh -72 (no result: Pf growth 48h)
Cc1ccc[n+](C(C(=S)NCc2ccco2)=C([O-])c2ccccc2Cl)c1	none (no result: Sm TGR block, Pf growth 96h, FBPA Giardia inh, Pf growth 48h)
CC(=O)c1ccc(NC(=S)NC(=O)/C=C/c2ccco2)cc1	Sm TGR block 20µM
CC(C)OCCCN1CC(=O)N2C(c3ccccc3)c3[nH]c4ccccc4c3C[C@H]2C1=O (some centres undefined)	Pf growth 96h inconclusive, Pf growth 48h 9.3µM
